# Measured values as given in PubChem BioAssay (NCATS).
# Calls of active or inactive are those of the source. Calls follow the shape of the dose curve; as a rule, active = well fitted inhibition curve with a large enough effect; inconclusive = small, poorly fitted or top-dose-only effect; inactive = flat fitted curve, though single readings scatter.
# Biological target: ATP-dependent DNA helicase Q1 (Homo sapiens) (UniProt P46063)
# Test: qHTS Validation Assay for Inhibitors of RecQ-Like Dna Helicase 1 (RECQ1) (AID 2353);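 as to activity change, negative = inhibition: plate controls were DMSO vehicle for no effect and enzyme-free control for full effect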
# Details: recombinant RECQ1 helicase DNA unwinding assay; series mostly up to 25.6 µM; activity change, negative = inhibition: at the top concentration
# Source text: Survival of cells and the faithful propagation of the genome depend on elaborate mechanisms of detecting and repairing DNA damage. Treatment of advanced cancer relies on radiation therapy or chemotherapy, which kill cancer cells by causing extensive DNA damage. It is often found, that cancer cells develop resistance to therapy through enhanced activity of DNA repair functions; this has led to an increased interest in developing drugs that interfere with DNA repair, which could sensitize cancer cells to conventional therapy.
# This validation qHTS assay pertains to human RECQ1, which is important in resolving abnormal DNA structures formed during replication or homologous recombination. Shutting down the expression of RECQ1 leads to chromosomal instability and higher radiation sensitivity in cultured cells.
# The validation assay was a fluorescence quenching based kinetic qHTS for RECQ1 Helicase DNA unwinding. The activity was measured as ATP-dependent separation of a 20-bp DNA duplex extended by 30-nt single-stranded tails (forked duplex). The forked DNA substrate was tagged with rhodamine fluorophore (carboxytetramethyl rhodamine, TAMRA) and BHQ-2 (Black Hole Quencher 2) dark quencher. Strand separation results in an increase in the fluorescence of TAMRA (excitation 525 nm, emission 598 nm). This substrate construct operates in a red-shifted region where very few compound library members have been noted to fluoresce (PubChem AIDs 593 and 594). An additional feature of the assay is the inclusion of 2.5 ug/ml poly (dIdC), to reduce interference by compounds such as DNA intercalators, a major source of false inhibitors.
# Opher Gileadi, Structural Genomics Consortium, University of Oxford
# Screening Center PI: Austin, C.P.
# Screening Center: NIH Chemical Genomics Center [NCGC]
# Three uL of reaction buffer (25 mM Tris-HCl (pH 8.0), 5 mM NaCl, 2 mM MgCl2, 1mM DTT, 0.01% Tween- 20, and 2.5 ug/ml poly(dI-dC), including enzyme (50 nM RECQ1T1), were dispensed into a 1536-well Greiner black assay plate via solenoid-valve based nanoliter dispensers. Compounds (23 nl each in columns 5-48) and control (23 nl each in column 2 as dose-response) were transferred via a Kalypsys pintool equipped with a 1536-pin array. The plates were incubated for 15 min at room temperature, and then 1 ul of substrates (200 nM DNA and 2 mM ATP, final concentrations) was added to start the reaction. The plate was transferred into a ViewLux high-throughput CCD imager where the reaction progress was measured in a discontinuous kinetic mode (two reads spaced 2 hours apart, with intermediate room temperature incubation of the covered assay plate) by using standard red-fluorescence optics (excitation filter 525 nm, emission filter 598 nm). Enzyme-free and vehicle (DMSO) controls were included for signal normalization.
# Potency is read from the fitted curve at half-maximal effect.
# Chain of ATP-dependent DNA helicase Q1 (Homo sapiens) (P46063 whole entry, looked up): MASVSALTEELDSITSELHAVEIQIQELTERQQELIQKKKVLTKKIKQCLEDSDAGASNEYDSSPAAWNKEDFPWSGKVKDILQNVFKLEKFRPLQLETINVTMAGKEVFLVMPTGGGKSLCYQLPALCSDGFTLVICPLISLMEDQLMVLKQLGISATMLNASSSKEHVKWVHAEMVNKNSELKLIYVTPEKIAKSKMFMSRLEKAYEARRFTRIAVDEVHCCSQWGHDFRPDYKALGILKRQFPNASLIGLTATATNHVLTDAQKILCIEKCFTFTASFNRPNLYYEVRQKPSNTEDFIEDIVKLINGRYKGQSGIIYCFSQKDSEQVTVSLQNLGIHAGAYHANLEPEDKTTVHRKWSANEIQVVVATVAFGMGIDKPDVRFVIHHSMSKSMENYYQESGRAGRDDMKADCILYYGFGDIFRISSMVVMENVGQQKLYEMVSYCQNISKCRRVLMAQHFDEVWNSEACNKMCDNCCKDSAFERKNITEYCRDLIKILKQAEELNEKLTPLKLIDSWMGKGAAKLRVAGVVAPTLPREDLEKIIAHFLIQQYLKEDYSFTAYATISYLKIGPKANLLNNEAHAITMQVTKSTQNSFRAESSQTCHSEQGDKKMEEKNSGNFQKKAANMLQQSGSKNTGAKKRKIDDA
Structure (SMILES),Potency,"activity change, negative = inhibition"
CC(=O)[C@]1(O)Cc2c(O)c3c(c(O)c2[C@@H](O[C@H]2C[C@H](N)[C@H](O)[C@H](C)O2)C1)C(=O)c1ccccc1C3=O,11.2 µM (active),–
O=C(O)CP(=O)(O)O,–,-3.84% (inactive)
Cc1nc2sccn2c(=O)c1CCN1CCC(=C(c2ccc(F)cc2)c2ccc(F)cc2)CC1,–,-9.75% (inactive)
Nc1ncn([C@@H]2O[C@H](CO)[C@@H](O)[C@H]2O)c(=O)n1,–,0.817% (inactive)
CCN1CCc2nc(N)oc2CC1,–,4.82% (inactive)
CN1CCN(CC(=O)N2c3ccccc3C(=O)Nc3cccnc32)CC1,–,1.31% (inactive)
C=CCc1ccccc1OCC(O)CNC(C)C (stereo not given),–,-5.87% (inactive)
OCCN1CCN(CCCN2c3ccccc3C=Cc3ccccc32)CC1,inactive,–
Cc1ccc(S(=O)(=O)NC(=O)NN2CCCCCC2)cc1,–,-4.81% (inactive)
COC(=O)[C@H]1[C@H]2C[C@@H]3c4[nH]c5cc(OC)ccc5c4CCN3C[C@H]2C[C@@H](OC(=O)c2cc(OC)c(OC)c(OC)c2)[C@@H]1OC,–,-17.3% (inactive)
COCC(=O)O[C@]1(CCN(C)CCCc2nc3ccccc3[nH]2)CCc2cc(F)ccc2[C@@H]1C(C)C,–,-3.26% (inactive)
CCOC(=O)c1cnc2c(cnn2CC)c1NN=C(C)C,–,1.47% (inactive)
C[N+](C)(C)CCOC(N)=O,–,-0.467% (inactive)
CCn1nc(C(=O)O)c(=O)c2cc3c(cc21)OCO3,–,-6.78% (inactive)
NC(Cc1ccc(Cl)cc1)C(=O)O (stereo not given),–,-1.03% (inactive)
Nc1nc(N)c2nc(-c3ccccc3)c(N)nc2n1,–,-2.03% (inactive)
OCCN1CCN(CC/C=C2/c3ccccc3Sc3ccc(C(F)(F)F)cc32)CC1,–,2.97% (inactive)
CNCCC(Oc1ccccc1OC)c1ccccc1 (stereo not given),–,-2.35% (inactive)
NCCCNCCSP(=O)(O)O,–,-4.98% (inactive)
NS(=O)(=O)c1cc2c(cc1Cl)NC(C1CC3C=CC1C3)NS2(=O)=O (stereo not given),11.2 µM (active),–

Structure (SMILES),Potency,"activity change, negative = inhibition"
C[n+]1cc2c3c(ccc2c2ccc4cc5c(cc4c21)OCO5)OCO3,–,-4.91% (inactive)
CN/C(=C\[N+](=O)[O-])NCCSCc1ccc(CN(C)C)o1,–,12.8% (inactive)
CC(C)COCC(CN(Cc1ccccc1)c1ccccc1)N1CCCC1 (stereo not given),–,-5.8% (inactive)
CCCC(C(=O)OCCN(CC)CC)(c1ccccc1)c1ccccc1,–,1.48% (inactive)
CN(C)CCCN1c2ccccc2Sc2ccc(C(F)(F)F)cc21,–,-0.125% (inactive)
COc1cc2c(cc1OC)-c1cc(=Nc3c(C)cc(C)cc3C)n(C)c(=O)n1CC2,–,-3.08% (inactive)
NC/C=C/C(=O)O,–,1.33% (inactive)
Fc1ccc(C(c2ccc(F)cc2)N2CCN(C/C=C/c3ccccc3)CC2)cc1,–,-2.69% (inactive)
C#CCN(C)CCCOc1ccc(Cl)cc1Cl,–,2.49% (inactive)
N[C@@H](COP(=O)(O)O)C(=O)O,–,0.0478% (inactive)
NC(=O)c1ncn([C@@H]2O[C@H](CO)[C@@H](O)[C@H]2O)c1O,–,1.02% (inactive)
CCCN(CCC)C(=O)C(CCC(=O)O)NC(=O)c1ccccc1 (stereo not given),–,1.62% (inactive)
CN(C)CC[C@@H](c1ccc(Br)cc1)c1ccccn1,–,-5.73% (inactive)
CCOC(=O)C1=C(C)NC(C)=C(C(=O)OC)C1c1cccc([N+](=O)[O-])c1 (stereo not given),–,-5.38% (inactive)
CCc1c(C)[nH]c2c1C(=O)C(CN1CCOCC1)CC2 (stereo not given),–,6.54% (inactive)
O=C1CC2(CCCC2)CC(=O)N1CCCCN1CCN(c2ncccn2)CC1,–,-3.98% (inactive)
CCN(CC)CCNC(=O)c1cc(S(C)(=O)=O)ccc1OC,–,0.301% (inactive)
CCN(Cc1ccncc1)C(=O)C(CO)c1ccccc1 (stereo not given),–,-1.63% (inactive)
COc1cc(Cc2cnc(N)nc2N)cc(OC)c1OC,–,-6.04% (inactive)
CCN(CC)CCOCCOC(=O)C1(c2ccccc2)CCCC1,–,-3.44% (inactive)
